Shown are actives, neighbours in structure and some others; about 0.51% of the full set was active somewhere.
Vif-APOBEC3G blk – qHTS for Inhibitors of Vif-A3G Interactions: qHTS; DNA dC->dU-editing enzyme APOBEC-3G (Homo sapiens), Q9HC16; HeLa A3G-eYFP + Vif (tagged APOBEC3G with the HIV-1 protein that degrades it), YFP fluorescence, overnight; Potency, µM (doses to about 46.1 µM), most hits filed as inhibitors; 410,000 tested, 0.076% active; AID 602310, 2012; also: nearly all actives have a fitted effect of over 60% in size
Target sequence (Q9HC16 whole entry, looked up): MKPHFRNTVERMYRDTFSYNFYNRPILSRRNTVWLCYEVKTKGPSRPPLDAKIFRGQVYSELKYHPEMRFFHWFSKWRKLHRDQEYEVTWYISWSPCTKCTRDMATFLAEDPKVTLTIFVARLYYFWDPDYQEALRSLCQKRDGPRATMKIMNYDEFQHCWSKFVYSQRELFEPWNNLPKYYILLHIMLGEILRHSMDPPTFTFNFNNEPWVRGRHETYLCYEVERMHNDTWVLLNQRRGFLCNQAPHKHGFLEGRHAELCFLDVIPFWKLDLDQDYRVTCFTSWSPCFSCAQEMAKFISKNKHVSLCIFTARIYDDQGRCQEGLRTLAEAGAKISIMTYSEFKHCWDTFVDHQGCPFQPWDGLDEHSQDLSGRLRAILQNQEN
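HeLa cells stably expressing Vif and C-terminally eYFP-tagged A3G, seeded overnight at 37 deg C, then exposed to compound by pintool overnight at 37 deg C. Rise in yellow fluorescence (Ex 488/Em 500-530, Acumen) marks blocked Vif-driven A3G degradation.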
Epigenetic reg – Quantitative High-Throughput Screen for Regulators of Epigenetic Control | murine LDR cells, GFP reporter derepression, 30 h | Potency, µM (top dose mostly 53.9 µM), hits mostly activators | 280,000 tested, 0.2% active; also: nearly all actives have a fitted effect of over 60% in size
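Murine LDR cells bearing a silenced CMV-driven GFP reporter were exposed to compound for 30 h at 37 C. After PBS washes, GFP-positive cells (20-120 um objects) counted by laser-scanning microplate cytometry.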
Vif-A3F inh – qHTS for Inhibitors of Vif-A3F Interactions: qHTS | Potency, µM (titrated, usually from 46.1 µM) | 390,000 tested, 0.2% active | HeLa A3F-eYFP + Vif (tagged APOBEC3F with the HIV-1 protein that degrades it), YFP fluorescence increase; also: nearly all actives have a fitted effect of over 65% in size
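HeLa cells stably expressing A3F-eYFP plus Vif, plated and incubated overnight at 37 deg C, then exposed to compounds overnight at 37 deg C. Blocked degradation read as raised yellow fluorescence (Ex 488/Em 500-530).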
PINK1 expr mod – A Quantitative High throughput Screen to Identify Chemical Modulators of PINK1 Expression; 410,000 tested, 0.2% active; PINK1 immunofluorescence, high-content cytometry, 24 h; Potency, µM (series often up to 76.6 µM), hits mostly activators; active = well fitted activation curve with a large enough effect; inconclusive = small, poorly fitted or top-dose-only effect; cell line not stated here; also: nearly all actives have a fitted effect of over 65% in size
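Stable cell line treated 24 h with compounds at 5 concentrations (CCCP controls), then fixed and immunostained for PINK1 plus nuclear and cell stains; PINK1 immunofluorescence quantified by laser-scanning microplate cytometry.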
C127i cell count – Parental Cell Counter Screen Assay for Epigenetic Modulators: Hit Validation; shares compounds with Epigenetic reg; 60 tested, 20% active; Potency, µM, most hits filed as activators; mouse c127i parental cells, fluorescent cell count, 30 h
HCC4017 viab – HCC4017 Cell Viability Secondary Assay for qHTS Assay for Epigenetic Modulators; shares compounds with Epigenetic reg; HCC4017 NSCLC viability, CellTiter-Glo ATP luminescence, 72 h; Potency, µM (titrated, usually from 46.1 µM), hits mostly cytotoxic; 45 tested, 30% active
H358 viab – H358 Cell Viability Secondary Assay for qHTS Assay for Epigenetic Modulators: Round 2; shares compounds with Epigenetic reg; H358 NSCLC viability, ATP luminescence, 72 h; Potency, µM (highest dose often 46.1 µM), usual class: cytotoxic; 45 tested, 30% active
A number is an active result; 0 = inactive; ? = inconclusive; - = no result shown. Unless noted, calls follow the shape of the dose curve; as a rule, active = well fitted curve in the direction sought with a large enough effect; inconclusive = small, poorly fitted or top-dose-only effect, or another doubt; inactive = no such curve, though single readings can be large; an effect the other way counts as inactive or inconclusive.

SMILES | Vif-APOBEC3G blk | Epigenetic reg | Vif-A3F inh | PINK1 expr mod | C127i cell count | HCC4017 viab | H358 viab
Cc1cccc(/N=C/c2c(C)[nH]n(-c3ccccc3)c2=O)n1 | 0 | 0 | 0 | 0 | - | - | -
Oc1ccc(Br)cc1C=Nc1ccc2c3c(cccc13)CC2 | ? | 3.5µM | 0 | 0 | 0 | 0 | ?
COc1cccc(N2[C@@H](CC(=O)O)c3ccccc3S2(=O)=O)c1 | 0 | - | 0 | 0 | - | - | -
CCCOc1cc(N(CC)CC)ccc1/C=C(/C#N)c1nc2ccc(C)cc2[nH]1 | ? | 0 | 3.2µM | 0 | 2.5µM | - | -
O=C(CSc1c2c(nc3cc(Cl)ccc13)CCCC2)NCCCN1CCOCC1 | 0 | 0 | 0 | 0 | - | - | -
CSc1nsc(/C=C/Nc2cccc(Cl)c2)c1C#N | ? | 7.1µM | ? | 0 | 10µM | 0 | 0
CCN(CC)CCCNC(=O)CSc1c2c(nc3cc(Cl)ccc13)CCCC2 | 0 | ? | 0 | 0 | 0 | ? | 28µM
COc1cc(/C=N/NC(=O)c2ccc(O)cc2)ccc1OCC(=O)Nc1cccc([N+](=O)[O-])c1 | 0 | - | 0 | 0 | - | - | -
O=C1C=C(Nc2ccc(Cl)cc2)C(=O)N1c1ccc(Cl)cc1 | 0 | 10µM | ? | 35µM | ? | 0 | 0
CCSC1=N/C(=C\c2ccc3c(c2)OCO3)C(=O)S1 | 0 | 0 | - | 0 | - | - | -
CCOC(=O)C1=C(CN2CCN(c3cc(C)ccc3C)CC2)NC(=O)NC1c1ccccc1 (stereo not drawn) | 0 | 0 | 0 | 0 | - | - | -
N#Cc1sc2nc(-c3ccccc3)cc(C(F)(F)F)c2c1N | 0 | ? | ? | 11µM | 16µM | - | -
O=c1c2ccccc2nc(COc2ccccc2)n1/N=C/c1c[nH]c2ccccc12 | 0 | 10µM | ? | ? | 0 | ? | 0
O=C1CN(c2nc(-c3ccccc3)c3cc(Cl)ccc3n2)c2ccccc2N1 | 0 | ? | ? | ? | 0 | 0 | ?
O=C(c1ccc(CS(=O)c2ccc(Br)cc2)o1)N1CCN(C2CCCCC2)CC1 (stereo not drawn) | 0 | - | 0 | 0 | - | - | -
O=C(CSc1cccc2cccnc12)N1CCCC1 | ? | 0 | 0 | 0 | - | ? | 0
CCCCC(=O)Nc1cccc(NC(=S)NC(=O)C(C)C)c1 | 0 | 0 | 0 | 0 | - | - | -
COc1ccc(NC(=O)c2c(NC(=O)COc3ccccc3)sc3c2CCCCC3)cc1 | 0 | 0 | 0 | 0 | - | - | -
